Results published in PubChem BioAssay.
Active and inactive are the calls of the source.

Experiments:
[1] = binders of probe aFSTL3 on microarray, primary screen, stem cell growth factor project, biochemical, small-molecule microarray, fluorescence 635/667 (AID 1064); details: higher = more signal;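 further: measures binding of the biotinylated anti-FSTL3 antibody to printed compounds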
[2] = binders from COS7 lysate, DM2A8 probe, primary screen, torsin A project, cell lysate, small-molecule microarray, fluorescence 635/667 (AID 1065); details: higher = more signal, COS7 lysate expressing mutant human TOR1A
[3] = binders of probe aFGF2 on microarray, primary screen, stem cell growth factor project, biochemical, small-molecule microarray, fluorescence 635/667 (AID 1067); details: higher = more signal;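 further: measures binding of biotinylated aFGF2 protein to printed compounds on slides; z-score merges feature fluorescence and signal-to-noise across triplicate slides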
[4] = binders of probe aFGF10 on microarray, primary screen, stem cell growth factor project, biochemical, small-molecule microarray, fluorescence 635/667 (AID 1071); details: higher = more signal;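 further: score merges 667 nm spot intensity and signal to noise from triplicate slides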
[5] = molecular target: Neurogenic locus notch homolog protein 2 (Homo sapiens) (UniProt Q04721); test: Notch2 binders on small-molecule microarrays, primary screen, biochemical, small-molecule microarray, 635 nm fluorescence, stem cell growth factors (AID 1073); details: Notch2 binding, higher = more signal
[6] = molecular target: Pro-neuregulin-1, membrane-bound isoform (Homo sapiens) (UniProt Q02297); test: NRG1 binders on small-molecule microarrays, primary screen, psychiatric disease protein project, biochemical, small-molecule microarray, fluorescence 635/667 (AID 1075); details: NRG1 binding, 635 nm fluorescence, higher = more signal;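 further: score combines 667 nm spot fluorescence with signal to noise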
[7] = system: Neuregulin-1 EGF-like domain; test: binders of neuregulin-1 EGF-like domain, primary screen, biochemical, small-molecule microarray, 635 nm fluorescence (AID 1081); details: small-molecule microarray binding, higher = more signal;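 further: binding of the protein to compounds printed on small-molecule microarray slides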
[8] = FRG1 promoter luciferase signal modulators, primary screen, FRG1 inhibition for FSHD, cell-based, C2C12 myotubes, firefly/Renilla luciferase, luminescence (AID 1084); details: higher = more signal, called active from +8 up or from −8 down
[9] = binders of probe aFST on microarray, primary screen, stem cell growth factor project, biochemical, small-molecule microarray, fluorescence 635/667 (AID 1086); details: higher = more signal;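 further: score merges 667 nm fluorescence with signal-to-noise of each printed compound spot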
[10] = binders of probe aHhip on microarray, primary screen, stem cell growth factor project, biochemical, small-molecule microarray, fluorescence 635/667 (AID 1087); details: higher = more signal;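 further: score merges spot fluorescence at 667nm with spot signal to noise ratio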
[11] = system: PRMT1 (protein arginine N-methyltransferase 1); test: PRMT1 binders on small-molecule microarrays, primary screen, biochemical, small-molecule microarray, 635 nm fluorescence (AID 1088); details: small-molecule microarray binding, higher = more signal;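 further: binding of Prmt1 protein to compounds spotted on small-molecule microarray slides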
[12] = yeast growth modulation, basal conditions, primary screen, YJM789 clinical isolate, OD600, 24 h (AID 1089);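 further: growth of clinical yeast isolate S. cerevisiae YJM 789 seeded 1000 cells per well; test concentration not given here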; details: S. cerevisiae YJM789 growth, higher = more signal, called active from +8 up or from −8 down
[13] = fission yeast growth modulation, primary screen, strain 972, OD600, 24 h, no modulator (AID 1090);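 further: basal condition with compound alone and no growth modifier present; test concentration not given here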; details: S. pombe 972 growth, higher = more signal, called active from +8 up or from −8 down
[14] = S. cerevisiae growth modulation with rapamycin, primary screen, strain BY4716, OD600, 96 h (AID 1091); details: higher = more signal, called active from +8 up or from −8 down; further: test concentration not given here
[15] = molecular target: Torsin-1A-interacting protein 2 (Homo sapiens) (UniProt Q8NFQ8); test: LULL1 binders on small-molecule microarray, primary screen, cell lysate, human LULL1 lysate, 635/667 nm fluorescence (AID 1092); details: hLULL1 lysate binding, 635 nm fluorescence, higher = more signal;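 further: probe is lysate of COS7 cells overexpressing human LULL1; score merges per-feature 667 nm fluorescence with signal-to-noise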
[16] = E. coli growth modulation, two-sided OD650, primary screen, E. coli filamentation project, strain DRC41, 24 h (AID 1093); details: OD650, 24 h, higher = more signal, called active from +8 up or from −8 down;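 further: MC1000 strain lacking acrAB efflux and sulA so SOS filamentation is blocked; test concentration not given here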
[17] = small-molecule microarray binders of probe aLefty2, primary screen, biochemical, biotinylated probe, 635/667 nm fluorescence (AID 1094); details: higher = more signal;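 further: score merges spot fluorescence near 667 nm with spot signal-to-noise ratio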
[18] = system: Noggin (protein binding on small-molecule microarray); test: Noggin binders on small-molecule microarray, primary screen, biochemical, 635/667 nm fluorescence (AID 1095); details: 635 nm fluorescence, higher = more signal;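 further: score merges 667 nm feature fluorescence with signal to noise over triplicate slides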
[19] = molecular target: Neurogenic locus notch homolog protein 3 (Homo sapiens) (UniProt Q9UM47); test: NOTCH3 binders on small-molecule microarray, primary screen, biochemical, 635/667 nm fluorescence (AID 1096); details: NOTCH3 binding, 635 nm fluorescence, higher = more signal
[20] = small-molecule microarray binders of probe aEGFR, primary screen, biochemical, biotinylated probe, 635/667 nm fluorescence (AID 1097); details: higher = more signal;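 further: probe is a biotinylated anti-EGFR antibody binding compounds printed on slides; score combines fluorescence near 667 nm and signal to noise of each spot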

Chain of Torsin-1A-interacting protein 2 (Homo sapiens) (Q8NFQ8 whole entry, looked up): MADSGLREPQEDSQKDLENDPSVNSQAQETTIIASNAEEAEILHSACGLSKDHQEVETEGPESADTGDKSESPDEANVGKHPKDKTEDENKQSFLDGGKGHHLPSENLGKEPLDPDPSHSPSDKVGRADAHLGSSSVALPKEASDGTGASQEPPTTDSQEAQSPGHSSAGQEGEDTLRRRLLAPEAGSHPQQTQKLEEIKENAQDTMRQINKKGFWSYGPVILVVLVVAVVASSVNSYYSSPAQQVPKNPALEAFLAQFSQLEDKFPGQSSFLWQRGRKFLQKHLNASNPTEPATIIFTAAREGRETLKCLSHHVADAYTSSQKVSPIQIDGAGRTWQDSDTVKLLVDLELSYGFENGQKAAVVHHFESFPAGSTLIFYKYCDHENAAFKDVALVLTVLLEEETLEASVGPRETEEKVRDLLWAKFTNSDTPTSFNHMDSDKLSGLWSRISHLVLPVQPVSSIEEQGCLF
Chain of Pro-neuregulin-1, membrane-bound isoform (Homo sapiens) (Q02297 whole entry, looked up, the tested form may be a part, canonical isoform): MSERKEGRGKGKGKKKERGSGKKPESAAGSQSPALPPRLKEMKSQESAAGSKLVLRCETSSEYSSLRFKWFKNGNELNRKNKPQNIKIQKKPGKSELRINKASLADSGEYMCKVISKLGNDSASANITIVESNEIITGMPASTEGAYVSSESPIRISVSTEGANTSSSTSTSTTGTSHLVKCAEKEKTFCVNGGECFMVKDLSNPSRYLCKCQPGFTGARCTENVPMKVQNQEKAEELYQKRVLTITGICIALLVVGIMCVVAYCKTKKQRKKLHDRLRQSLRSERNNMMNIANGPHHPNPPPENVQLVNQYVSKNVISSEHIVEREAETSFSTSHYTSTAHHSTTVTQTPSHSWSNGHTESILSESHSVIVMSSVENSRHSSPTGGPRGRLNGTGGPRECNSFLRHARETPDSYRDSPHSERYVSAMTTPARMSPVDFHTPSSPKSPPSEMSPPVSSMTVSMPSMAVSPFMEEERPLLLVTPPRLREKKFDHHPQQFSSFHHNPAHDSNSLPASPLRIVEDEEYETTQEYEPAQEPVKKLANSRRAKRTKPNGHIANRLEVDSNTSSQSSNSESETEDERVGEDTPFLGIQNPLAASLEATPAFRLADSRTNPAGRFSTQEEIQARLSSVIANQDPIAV
Chain of Neurogenic locus notch homolog protein 3 (Homo sapiens) (Q9UM47 whole entry, looked up): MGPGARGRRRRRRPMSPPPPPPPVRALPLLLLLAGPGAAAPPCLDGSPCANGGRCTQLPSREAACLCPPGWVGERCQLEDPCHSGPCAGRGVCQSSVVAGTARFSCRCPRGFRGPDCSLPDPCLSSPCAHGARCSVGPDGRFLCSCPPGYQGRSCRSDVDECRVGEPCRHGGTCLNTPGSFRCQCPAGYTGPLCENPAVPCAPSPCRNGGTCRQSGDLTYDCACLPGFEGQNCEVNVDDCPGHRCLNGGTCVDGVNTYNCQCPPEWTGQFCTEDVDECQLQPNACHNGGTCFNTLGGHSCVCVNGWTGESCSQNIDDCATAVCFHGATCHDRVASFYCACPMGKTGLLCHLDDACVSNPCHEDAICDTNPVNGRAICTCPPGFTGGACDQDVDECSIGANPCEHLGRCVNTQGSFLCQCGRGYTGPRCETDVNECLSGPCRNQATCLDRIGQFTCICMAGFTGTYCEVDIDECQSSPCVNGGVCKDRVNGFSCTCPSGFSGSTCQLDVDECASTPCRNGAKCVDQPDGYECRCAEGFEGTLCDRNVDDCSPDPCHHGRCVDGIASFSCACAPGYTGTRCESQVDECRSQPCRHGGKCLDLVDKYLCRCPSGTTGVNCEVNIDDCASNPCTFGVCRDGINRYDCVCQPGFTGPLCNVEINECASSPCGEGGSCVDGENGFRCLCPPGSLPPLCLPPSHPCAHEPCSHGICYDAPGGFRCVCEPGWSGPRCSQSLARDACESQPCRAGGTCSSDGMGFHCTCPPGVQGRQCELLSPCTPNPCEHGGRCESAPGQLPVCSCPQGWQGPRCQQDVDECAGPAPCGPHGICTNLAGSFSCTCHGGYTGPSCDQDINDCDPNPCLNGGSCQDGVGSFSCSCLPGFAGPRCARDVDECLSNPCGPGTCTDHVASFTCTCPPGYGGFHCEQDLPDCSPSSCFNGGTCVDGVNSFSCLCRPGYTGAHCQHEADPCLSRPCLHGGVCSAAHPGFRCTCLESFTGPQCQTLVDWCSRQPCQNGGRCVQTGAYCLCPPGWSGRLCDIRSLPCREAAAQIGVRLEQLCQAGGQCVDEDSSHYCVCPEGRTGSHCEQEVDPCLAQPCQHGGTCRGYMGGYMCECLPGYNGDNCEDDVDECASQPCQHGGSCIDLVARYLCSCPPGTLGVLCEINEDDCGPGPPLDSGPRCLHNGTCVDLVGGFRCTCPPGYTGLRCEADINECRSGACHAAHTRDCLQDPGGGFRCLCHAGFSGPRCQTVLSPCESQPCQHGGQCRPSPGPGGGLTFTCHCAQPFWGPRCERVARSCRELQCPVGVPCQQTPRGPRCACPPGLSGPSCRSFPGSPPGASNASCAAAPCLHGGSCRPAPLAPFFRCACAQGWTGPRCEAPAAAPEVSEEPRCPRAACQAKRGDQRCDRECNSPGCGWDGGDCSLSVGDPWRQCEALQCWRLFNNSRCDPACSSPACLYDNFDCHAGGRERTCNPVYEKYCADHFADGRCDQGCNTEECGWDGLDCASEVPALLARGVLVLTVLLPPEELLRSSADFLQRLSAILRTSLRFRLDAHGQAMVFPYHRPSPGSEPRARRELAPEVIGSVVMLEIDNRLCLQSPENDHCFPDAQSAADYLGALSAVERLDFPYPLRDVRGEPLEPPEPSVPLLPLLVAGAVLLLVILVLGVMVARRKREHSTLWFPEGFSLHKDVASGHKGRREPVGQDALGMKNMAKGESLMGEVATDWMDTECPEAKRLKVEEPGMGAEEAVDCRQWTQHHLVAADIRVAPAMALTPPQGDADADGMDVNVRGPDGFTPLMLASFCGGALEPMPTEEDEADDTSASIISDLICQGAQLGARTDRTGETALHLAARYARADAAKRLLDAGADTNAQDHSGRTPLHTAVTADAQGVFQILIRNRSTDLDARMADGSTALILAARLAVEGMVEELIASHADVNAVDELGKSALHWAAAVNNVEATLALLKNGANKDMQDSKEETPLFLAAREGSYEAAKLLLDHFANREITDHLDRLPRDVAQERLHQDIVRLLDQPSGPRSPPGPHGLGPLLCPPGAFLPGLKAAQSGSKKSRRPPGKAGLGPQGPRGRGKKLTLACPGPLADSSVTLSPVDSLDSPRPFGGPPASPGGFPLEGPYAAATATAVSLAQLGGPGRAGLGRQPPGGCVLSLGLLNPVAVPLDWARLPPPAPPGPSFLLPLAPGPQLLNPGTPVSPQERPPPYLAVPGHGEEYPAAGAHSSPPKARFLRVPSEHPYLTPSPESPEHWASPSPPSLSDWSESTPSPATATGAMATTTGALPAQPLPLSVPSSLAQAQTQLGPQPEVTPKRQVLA

SMILES | composite z-score [1] | composite z-score [2] | composite z-score [3] | composite z-score [4] | composite z-score [5] | composite z-score [6] | composite z-score [7] | z-score [8] | composite z-score [9] | composite z-score [10] | composite z-score [11] | z-score [12] | z-score [13] | z-score [14] | composite z-score [15] | z-score [16] | composite z-score [17] | composite z-score [18] | composite z-score [19] | composite z-score [20]
C=C(C(=O)CC[C@H](OC(=O)c1ccccc1-c1ccccc1C(=O)O)c1ccc(OCCO)cc1)C(C)C | -0.525 | 0.166 | 0.0033 | 0.13 | 0.214 | 1.76 | 1.26 | 1.72 (inactive) | 0.239 | -0.0994 | 1.51 | -1.2 (inactive) | -0.788 (inactive) | -1.28 (inactive) | 3.04 | 0.438 (inactive) | -0.135 | 0.779 | 0.241 | 0.0675
COC(=O)C(CC#Cc1ccc2c(c1)[C@]1(C(=O)N2)[C@H](c2ccc(OCCO)cc2)N2[C@H](c3ccccc3)[C@H](c3ccccc3)OC(=O)[C@H]2[C@@H]1C(N)=O)C(=O)OC | 0.0757 | 0.268 | 0.187 | 0.489 | 0.0619 | 1.26 | 1.17 | 2.1 (inactive) | -0.0778 | 0.0826 | 1.06 | 1.76 (inactive) | 1.23 (inactive) | 6.23 (inactive) | 2.03 | -0.0446 (inactive) | -0.134 | 0.122 | 0.0497 | -0.19
COCCOC(=O)N1C(=O)[C@@]2(c3cc(C#CC4(O)CCCCCC4)ccc31)[C@H](C(N)=O)[C@H]1C(=O)O[C@H](c3ccccc3)[C@H](c3ccccc3)N1[C@@H]2c1ccc(OCCO)cc1 | -0.243 | 1.08 | 0.0664 | 0.69 | 1.42 | 0.775 | 1.22 | 1.1 (inactive) | 0.388 | 0.189 | 1.54 | 1.73 (inactive) | -0.0624 (inactive) | 5.03 (inactive) | 2.51 | 0.662 (inactive) | 0.0723 | 1.2 | 1.09 | 0.104
COC(=O)[C@@]1(Cc2ccc(OC)cc2)[C@H]2c3cc(C(=O)N(C)C)n(Cc4c(CO)[nH]cc(C)c4=O)c3C[C@H]2CN1C(=O)c1ccccc1 | 0.466 | 0.249 | -0.015 | -0.112 | 1.56 | 2.09 | 1.37 | 2.07 (inactive) | 1.47 | 1.81 | -0.922 | 0.0886 (inactive) | 0.95 (inactive) | -0.622 (inactive) | 3.22 | -1.28 (inactive) | 0.334 | 0.0072 | 0.0193 | 0.215
COc1cc2c(cc1O)C(C)N(Cc1sc3ccccc3c1Cl)CC2 (stereo not given) | 0.208 | -1.01 | -0.17 | -0.563 | -0.246 | 0.717 | 0.343 | 0.541 (inactive) | -0.133 | -0.0994 | -0.77 | 0.173 (inactive) | -12.3 (active) | -1.6 (inactive) | -0.0038 | 0.566 (inactive) | 0.107 | -0.417 | -0.88 | -0.2
CC(C)(C)OC(=O)CC[C@]1(C(N)=O)N=C(c2ccc(OCCCO)cc2)O[C@H]1c1ccccc1N=[N+]=[N-] | 0.365 | -0.434 | -0.0088 | 0.396 | 0.9 | 1.73 | 1.48 | 6.25 (inactive) | 0.616 | 0.213 | 0.138 | 1.37 (inactive) | 0.138 (inactive) | 0.467 (inactive) | 2.75 | 0.626 (inactive) | 0.0598 | -0.165 | 0.206 | 0.141
COC(=O)C1(CC(C)C)C=C2C(=C(C)C(=O)C2C)CN1 (stereo not given) | 1.72 | 0.126 | 0.317 | -0.302 | 0.28 | -0.304 | 0.641 | 2.36 (inactive) | 1.58 | 1.43 | -0.999 | -0.355 (inactive) | 0.543 (inactive) | 0.202 (inactive) | 2.1 | -0.698 (inactive) | 0.374 | -0.054 | 0.379 | 0.449
C=C(COC)C(=O)CC[C@@H](OC(=O)c1ccccc1-c1ccccc1C(=O)O)c1ccccc1OCCO | -0.167 | 2.13 | -0.0543 | 1.27 | 0.468 | -0.189 | 1.12 | 0.896 (inactive) | -0.168 | -0.236 | 1.37 | -1.4 (inactive) | -1.95 (inactive) | -1.12 (inactive) | -0.225 | -0.434 (inactive) | -0.122 | 0.641 | 0.586 | -0.184
CC[C@@H](O[Si](C#C[Si](C(C)C)(C(C)C)C(C)C)(C(C)C)C(C)C)c1cn(Cc2cccc(Cl)c2)nn1 | -0.385 | 0.6 | -0.0594 | 0.238 | 0.863 | -0.019 | 0.69 | -0.0554 (inactive) | 0.197 | -0.0003 | 0.869 | 0.978 (inactive) | 0.719 (inactive) | 1.44 (inactive) | -0.0557 | 0.909 (inactive) | -0.138 | 0.523 | 0.932 | -0.113
COCCOC(=O)N1C(=O)[C@@]2(c3cc(C#CCNC(N)=O)ccc31)[C@H](C(=O)N1CCN(c3ncccn3)CC1)[C@H]1C(=O)O[C@H](c3ccccc3)[C@H](c3ccccc3)N1[C@@H]2c1ccc(O)cc1 | -1.35 | 0.0122 | -0.282 | -0.129 | -1.15 | -0.37 | -0.475 | -1.04 (inactive) | -0.874 | -0.769 | -0.479 | -0.357 (inactive) | -0.562 (inactive) | 0.0816 (inactive) | 1.37 | -0.324 (inactive) | -0.547 | -1.27 | -0.637 | -0.384
